Only some compounds are listed: those with a hit (about 0.78% of all), similar ones and a draw of the others.
BLM inh – blocks DNA unwinding by human BLM helicase. recombinant BLM DNA unwinding, fluorescence dequenching. Potency, µM (doses to about 56.1 µM), usual class: inhibitors. actives 0.2% (n = 350,000); note: nearly all actives have a fitted effect of over 35% in size
APE1 inh-1 – APE1 (human) endonuclease inhibition; actives 0.35% (n = 350,000); Potency, µM (top dose mostly 65.8 µM), hits mostly inhibitors; recombinant APE1, TAMRA/BHQ-2 abasic DNA cleavage fluorescence; AID 2517; P27695; note: nearly all actives have a fitted effect of over 55% in size
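0.75 nM APE1 + cpd, 15 min RT; start w/ 50 nM TAMRA/BHQ-2 THF-abasic dsDNA; kinetic fluor 525/598 nm ×3 reads @60 s; Δ(read3−read1); normalized to DMSO and NSC13755 control wells.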
L3MBTL1 block – blocks human L3MBTL1 | Q9Y468 | AlphaScreen L3MBTL1–H3K9me1 peptide binding | Potency, µM (doses to about 57.1 µM), actives largely listed as inhibitors | actives 0.66% (n = 230,000) | AID 485360; note: nearly all actives have a fitted effect of over 60% in size
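Read-out is AlphaScreen signal from streptavidin donor and nickel chelate acceptor beads (10 ug/mL final each) bridging L3MBTL1 (50 nM) and biotinylated K9-monomethylated H3(1-15) peptide (75 nM), after 30 min compound exposure at room temperature.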
RECQ1 helicase – inhibitors of human RECQ1 DNA helicase; Potency, µM (doses to about 57.3 µM), hits mostly inhibitors; actives 0.54% (n = 240,000); P46063; RECQ1 DNA unwinding, red fluorescence kinetic read; AID 2549; note: nearly all actives have a fitted effect of over 30% in size
Target sequence (P46063 whole entry, looked up): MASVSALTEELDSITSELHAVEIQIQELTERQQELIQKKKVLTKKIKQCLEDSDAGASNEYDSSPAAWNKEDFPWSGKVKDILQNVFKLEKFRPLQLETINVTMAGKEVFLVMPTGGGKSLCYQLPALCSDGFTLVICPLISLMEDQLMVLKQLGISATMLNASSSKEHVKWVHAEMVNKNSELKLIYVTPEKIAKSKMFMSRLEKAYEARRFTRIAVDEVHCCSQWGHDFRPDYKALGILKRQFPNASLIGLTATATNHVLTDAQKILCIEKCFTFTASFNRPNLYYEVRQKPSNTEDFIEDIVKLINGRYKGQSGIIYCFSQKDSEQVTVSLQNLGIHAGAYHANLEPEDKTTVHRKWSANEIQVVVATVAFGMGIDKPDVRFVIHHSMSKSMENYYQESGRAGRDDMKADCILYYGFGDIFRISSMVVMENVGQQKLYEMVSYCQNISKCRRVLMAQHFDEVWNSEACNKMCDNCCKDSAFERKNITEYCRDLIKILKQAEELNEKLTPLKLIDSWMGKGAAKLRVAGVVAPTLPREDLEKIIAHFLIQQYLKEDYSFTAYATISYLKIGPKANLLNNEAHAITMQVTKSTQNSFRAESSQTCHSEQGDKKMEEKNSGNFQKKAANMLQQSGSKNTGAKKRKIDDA
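50 nM RECQ1T1 preincubated 15 min with compound in Tris pH 8.0 buffer with MgCl2, DTT, Tween-20 and 2.5 ug/ml poly(dI-dC); started with 200 nM TAMRA/BHQ-2 forked duplex and 2 mM ATP. Unwinding read as fluorescence (525/598 nm), two reads 2 h apart.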
APE1 dye cs – DNA dye displacement counter-screen activity | shares compounds with APE1 inh-1 | DNA fluorescent dye displacement counterscreen, fluorescence | Potency, µM (highest dose often 28.5 µM), hits mostly inhibitors | actives 7% (n = 480);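 note: loss of thiazole orange fluorescence as the dye is displaced from duplex DNA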
EndoIV counter – blocks E. coli endonuclease IV DNA cleavage | shares compounds with APE1 inh-1 | E. coli Endo IV, fluorogenic AP-site DNA cleavage | Potency, µM (series often up to 27.1 µM), most hits filed as inhibitors | actives 4% (n = 560) | AID 2565
APE1 inh-2 – confirmation of inhibitors of human APE1 endonuclease; shares compounds with APE1 inh-1; purified APE1, fluorogenic abasic-site DNA cleavage; Potency, µM (doses to about 57.1 µM), most hits filed as inhibitors; actives 44% (n = 750); note: nearly all actives have a fitted effect of over 30% in size
APE1 FP – compounds that displace a DNA probe from human APE1; shares compounds with APE1 inh-1; Potency, µM (top dose mostly 28.5 µM), actives largely listed as inhibitors; APE1 binding to TAMRA-labelled double-stranded DNA, fluorescence polarization displacement; actives 7% (n = 480)
Each line names hits and unclear results; the compound was inactive in the other large screens (follow-up assays come after a bar, where shown); ! = a repeat was not active. Calls come from the whole dose curve; as a rule, active = well fitted curve in the direction sought with a large enough effect; inconclusive = small, poorly fitted or top-dose-only effect, or another doubt; inactive = no such curve, though single readings can be large; an effect the other way counts as inactive or inconclusive.

COC(=O)c1ccc([C@@H]2Nc3c(cccc3C(F)(F)F)[C@@H]3C=CC[C@@H]32)cc1	none (no result: APE1 inh-1, L3MBTL1 block, RECQ1 helicase)
CCC(C)C(=O)OCC1(c2ccc(C)cc2OC(=O)C(C)C)CO1 (configuration not stated)	APE1 inh-1 inconclusive (no result: L3MBTL1 block) | APE1 dye cs inconclusive | EndoIV counter inactive | APE1 inh-2 11.2µM | APE1 FP inconclusive
COc1ccc(OC)c(/C(C)=N/Nc2ccc(C(=O)O)cc2)c1	APE1 inh-1 28.2µM | APE1 dye cs inactive | EndoIV counter inactive | APE1 inh-2 inconclusive | APE1 FP inactive
CC(C)C(C(=O)O)N1C(=O)/C(=C/C=C/c2ccco2)SC1=S (configuration not stated)	BLM inh inconclusive, APE1 inh-1 1.6µM, L3MBTL1 block 1.8µM, RECQ1 helicase inconclusive | APE1 dye cs inactive | EndoIV counter inactive | APE1 inh-2 2.5µM | APE1 FP inactive
CC(NC(=O)c1c2c(nc3ccccc13)C(=O)N(C1CCCCC1)C2)c1ccccc1 (configuration not stated)	none (no result: APE1 inh-1, L3MBTL1 block, RECQ1 helicase)
CCN(CC(=O)Nc1ccccc1C(F)(F)F)C(=O)c1cc2c(s1)CCCCC2	none (no result: BLM inh, RECQ1 helicase)
CC1=CCc2c(cc3oc(C)cc(=O)c3c2O)OC1	none (no result: L3MBTL1 block)
O=C(CCO)c1ccc(O)cc1	BLM inh 25.1µM, APE1 inh-1 1.58µM, L3MBTL1 block 3.55µM, RECQ1 helicase 25.1µM | APE1 dye cs inactive | EndoIV counter inconclusive | APE1 inh-2 1.26µM | APE1 FP inactive
O=C(O)/C=C/c1ccc(O)c(O)c1	APE1 inh-1 inconclusive, L3MBTL1 block inconclusive | APE1 dye cs inactive | EndoIV counter inactive | APE1 inh-2 inconclusive | APE1 FP inactive
COc1ccc(Br)cc1CNc1ccc2[nH]c(=O)[nH]c2c1	none
COc1cc(/C=N/Nc2ccc(C(=O)O)cc2)ccc1O	APE1 inh-1 14.1µM (no result: L3MBTL1 block) | APE1 dye cs inactive | EndoIV counter inactive | APE1 inh-2 14.1µM | APE1 FP inactive
S=C(Nc1cccnc1)Nc1cccc2cnccc12	none
COc1ccc(-c2ccc(SCC(=O)Nc3nccs3)nn2)cc1OC	none | APE1 inh-2 39.8µM
CCOC(=O)/C(C#N)=C/c1cc2ccccc2nc1Cl	none
O=C(O)c1cc(O)c2c(c1)C(=O)c1cc(O)cc(O)c1C2=O	APE1 inh-1 25µM, L3MBTL1 block 2.5µM, RECQ1 helicase inconclusive | APE1 dye cs 13µM | EndoIV counter inconclusive | APE1 inh-2 14µM | APE1 FP 5µM
Cn1nnnc1SCC1=C(C(=O)O)N2C(=O)[C@@H](NC(=O)[C@H](O)c3ccccc3)[C@H]2SC1	APE1 inh-1 inconclusive, L3MBTL1 block inconclusive | APE1 inh-2 40µM
CC(C)[N+](C)(CCOC(=O)C1c2ccccc2Oc2ccccc21)C(C)C	APE1 inh-1 8.9µM!, RECQ1 helicase inconclusive | EndoIV counter inactive | APE1 inh-2 inactive
S=c1[nH]nc(-c2cccnc2)n1/N=C/C=C/c1ccco1	BLM inh 20µM, L3MBTL1 block 22µM, RECQ1 helicase inconclusive
O=c1c(-c2ccccc2)nc2cnc(N3CCNCC3)nc2n1Cc1ccc(F)cc1	none (no result: L3MBTL1 block)
Cc1ccc(CSC2=NC(C)(C)Nc3ccccc32)c(C)c1	none (no result: APE1 inh-1, L3MBTL1 block, RECQ1 helicase)
COc1ccc2[nH]c(C(=O)O)c(CCN3C(=O)c4cccc([N+](=O)[O-])c4C3=O)c2c1	APE1 inh-1 inconclusive | APE1 inh-2 40µM
CC1CC=CC2C1C(=O)N(Cc1ccccc1)C2c1ccc(-c2ccc(N(C)C)cc2)cc1F (configuration not stated)	none (no result: L3MBTL1 block)
S=c1[nH]nc(-c2ccccc2)n1/N=C/C=C/c1ccco1	L3MBTL1 block inconclusive
C=C(C)C(=O)Nc1cccc(C2=NOC3(C2)C[C@@H](C(N)=O)N(C(=O)CCCCC)C3)c1 (some centres not stated)	APE1 inh-1 inconclusive, RECQ1 helicase 25.1µM (no result: L3MBTL1 block) | APE1 inh-2 39.8µM
O=C(C[C@@H]1C/C=C\C[C@@H](Cc2ccc(F)cc2)C(=O)OC[C@@H](Cc2c[nH]c3ccccc23)NC1=O)NCCO	none (no result: BLM inh, RECQ1 helicase)
Cn1nnnc1SCC1=C(C(=O)O)N2C(=O)C(NC(=O)C(O)c3ccccc3)C2SC1 (configuration not stated)	none (no result: L3MBTL1 block)
Clc1nc(Nc2ccc(N3CCOCC3)cc2)c2ccccc2n1	none
COc1cccc(-n2c(SCC(=O)Nc3nccs3)nnc2-c2ccoc2C)c1	L3MBTL1 block inconclusive
CCOc1ccc(Nc2nc(NCC3CCCO3)c3ccccc3n2)cc1 (configuration not stated)	BLM inh 28µM, RECQ1 helicase inconclusive (no result: L3MBTL1 block)
O=Cc1ccc2oc3nc4n(c(=O)c3c(=O)c2c1)CCCS4	BLM inh 28µM, APE1 inh-1 inconclusive, RECQ1 helicase 13µM (no result: L3MBTL1 block) | APE1 inh-2 32µM
O=C(CSc1nc2ccsc2c(=O)n1CC1CCC(C(=O)O)CC1)c1ccc(F)cc1 (configuration not stated)	none (no result: L3MBTL1 block)
CCOc1ccc(CCNC(=O)CCCc2nnc3n(CC)c(=O)c4sccc4n23)cc1OCC	none (no result: APE1 inh-1, L3MBTL1 block, RECQ1 helicase)
Oc1ccc(NCc2ccc(OCc3ccccc3)cc2)cc1	BLM inh inconclusive (no result: L3MBTL1 block, RECQ1 helicase)
COc1cc(OC)c(NC(=O)Nc2ccc3c(c2)N(C)C(=O)c2ccccc2S3)cc1Cl	none (no result: APE1 inh-1, L3MBTL1 block, RECQ1 helicase)
CC(=O)Nc1ccc(C(=O)Nc2nc(-c3cccnc3)cs2)cc1	none | APE1 inh-2 inactive
CC(C)[C@@H](CC(=O)N[C@@H]1CCCC[C@H]1C(=O)N[C@H](CC(=O)N[C@@H](CCC(=O)O)CC(=O)O)Cc1ccccc1)NC(=O)C[C@H](CO)NC(=O)[C@@H]1CNCC[C@H]1N	none (no result: L3MBTL1 block)
CN(C)[C@H]1C(=O)C(C(=O)NCN2CCCC2)=C(O)[C@]2(O)C(=O)C3=C(O)c4c(O)cccc4[C@@](C)(O)[C@H]3C[C@@H]12	none (no result: APE1 inh-1, L3MBTL1 block) | APE1 dye cs inactive | EndoIV counter inactive | APE1 inh-2 inactive | APE1 FP inconclusive
CCOC(=O)CC(=O)CSc1nc(CC)c(C)cc1C#N	none | APE1 inh-2 inactive

Source: PubChem BioAssay (National Center for Advancing Translational Sciences (NCATS))
